ROMK primary – modulates human ROMK potassium channel activity | P48048 | Tet-inducible ROMK, thallium flux fluorescence; actives lie on both sides | B-score at 10 µM | 130,000 compounds, 2% hits;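 active = signal ratio slope over the read window, or its plate-corrected B-score, at least 3 SD from the plate mean, either direction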;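 also: B-score of the F/F0 ratio slope over 7 to 12 s after thallium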
L major viab – Leishmania major promastigote growth inhibition; inhibition, % at 10 µM; Leishmania major promastigotes, resazurin fluorescence viability; 200,000 compounds, 9% hits; in the data active = inhibition above about 50%;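 also: promastigotes grown with compound for 44 hours at 28 °C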
m-calpain inh – calpain II (pig) inhibition; inhibition, % at 16 µM; 220,000 compounds, 0.37% hits; purified calpain II, fluorogenic peptide substrate, 30 min;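 active = inhibition above about 50%, limit read from the data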
KCC2 mod – modulates chloride dependent transport by human KCC2; 190,000 compounds, 2.2% hits; Q9H2X9; B-score of Tl+ flux slope (higher = more flux/activation; lower = inhibition) at 10 µM; KCC2 cells, thallium flux FluoZin-2 fluorescence; AID 1456;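 active = thallium flux slope and its plate-corrected score both differing from the plate sample mean at a set confidence after two filtering rounds, in either direction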;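 also: slope of fluorescence scaled to starting intensity during 10 to 20 s after thallium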
Target sequence (Q9H2X9 whole entry, looked up): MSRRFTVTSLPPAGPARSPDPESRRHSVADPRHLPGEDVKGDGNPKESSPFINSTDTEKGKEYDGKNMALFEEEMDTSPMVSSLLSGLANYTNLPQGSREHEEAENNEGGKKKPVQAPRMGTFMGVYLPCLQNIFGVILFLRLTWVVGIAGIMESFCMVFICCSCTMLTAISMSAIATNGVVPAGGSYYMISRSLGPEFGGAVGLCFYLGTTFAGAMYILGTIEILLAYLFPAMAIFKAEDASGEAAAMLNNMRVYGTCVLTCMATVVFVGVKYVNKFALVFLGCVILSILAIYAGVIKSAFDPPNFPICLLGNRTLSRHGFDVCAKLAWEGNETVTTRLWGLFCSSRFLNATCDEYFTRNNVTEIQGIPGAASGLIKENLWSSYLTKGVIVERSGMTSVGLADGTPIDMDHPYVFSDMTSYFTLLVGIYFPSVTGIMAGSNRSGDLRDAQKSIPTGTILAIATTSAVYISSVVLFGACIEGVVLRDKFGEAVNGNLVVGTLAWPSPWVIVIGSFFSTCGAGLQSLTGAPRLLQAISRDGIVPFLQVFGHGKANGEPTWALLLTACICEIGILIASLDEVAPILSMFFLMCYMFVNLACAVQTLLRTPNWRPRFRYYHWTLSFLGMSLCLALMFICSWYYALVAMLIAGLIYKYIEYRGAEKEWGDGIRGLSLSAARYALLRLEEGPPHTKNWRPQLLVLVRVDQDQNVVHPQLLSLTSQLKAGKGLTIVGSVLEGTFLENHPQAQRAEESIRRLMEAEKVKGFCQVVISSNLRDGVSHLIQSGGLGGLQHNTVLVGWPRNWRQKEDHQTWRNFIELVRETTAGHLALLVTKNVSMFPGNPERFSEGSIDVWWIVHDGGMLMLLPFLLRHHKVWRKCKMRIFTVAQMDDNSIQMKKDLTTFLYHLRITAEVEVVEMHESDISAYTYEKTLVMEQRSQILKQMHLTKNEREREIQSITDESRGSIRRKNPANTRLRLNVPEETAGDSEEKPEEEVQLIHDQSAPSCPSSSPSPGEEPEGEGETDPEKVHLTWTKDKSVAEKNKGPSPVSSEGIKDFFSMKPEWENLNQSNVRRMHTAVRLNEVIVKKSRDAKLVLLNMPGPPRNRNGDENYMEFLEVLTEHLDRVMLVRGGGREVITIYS
WT yeast gro inh – growth inhibition of WT yeast, mitochondrial fusion screen. mitochondrial fusion phenotypic screen, WT strain. inhibition, % at 10 µM. 190,000 compounds, 2.1% hits. AID 1362; in the data active = inhibition above about 58%; tested in S. cerevisiae
ROMK retest – confirmation of human ROMK potassium channel modulators. shares compounds with ROMK primary. ROMK thallium flux, fluorescence ratio; hits give low values. normalized thallium flux (F/F0 slope) at 10 µM. 3,000 compounds, 54% hits. AID 1917;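 active = Flux at 10 µM at least 3 SD below or above vehicle control mean in one or both replicates; inconclusive = no clear call, values can overlap the other calls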
Numbers without * were called inactive; i = inactive; u = inconclusive; x = no result shown. The list is not random: actives were taken first. Their share in the collection is about 12%.

SMILES	ROMK primary	L major viab	m-calpain inh	KCC2 mod	WT yeast gro inh	ROMK retest
COc1ccc(NS(=O)(=O)c2ccc(NS(=O)(=O)c3ccc(C)cc3)cc2)nn1	0.51	-10	9	-0.13	9	x
Cc1ccc([N+](=O)[O-])c(NC2OC(CO)C(O)C2O)c1 (centres undefined)	0.95	-9	-22	-0.24	7	x
O=C(C1CCN(Cc2ccccc2)CC1)N1CCCC1	x	-4	6	0.5	10	0.074
COc1cccc(NC(=S)N(CCCN2CCC(C)CC2)Cc2cccs2)c1	-3.4*	68*	10	-0.37	4	0.061*
Cc1c(/C(O)=C2\C(=O)C(=O)N(CCN(C)C)C2c2ccccc2)cnn1-c1ccccc1 (centres undefined)	x	x	-13	-0.17	x	0.078
Nc1c(C(=O)NCCc2ccccc2)nnn1Cc1ccc(Br)cc1F	x	-7	-43	0.38	-4	x
CCC(C)c1cc(S(=O)(=O)N2CCOCC2)ccc1OC (centres undefined)	-3.7*	0	7	-0.43	14	u
O=C(C1CC1)N(CCN(Cc1ccccc1)C(=O)C1CC1)Cc1ccccc1	x	-2	3	1	-1	x
COc1ccc2occ(C(=O)c3coc4ccc(O)c(CN(C)C)c34)c2c1	x	75*	10	-3	10	0.061*
COC(=O)c1ccc(N=c2sc(C(=O)OC)cc(=O)n2C)cc1	x	7	-5	0.59	4	x
CC(=O)N1CCN(c2nc(N)c(C#N)c(CC#N)c2C#N)CC1	x	x	-43	1.4	x	x
COc1ccc(NC(=S)NCc2cccs2)cc1	-1.1	-2	7	0.25	3	x
CSC1=C(C#N)C(=O)NC(c2ccccc2O)S1 (centres undefined)	-4.2*	x	38	-2.6	x	0.059*
Cc1nonc1CN(C)C(=O)CC1C(=O)NCCN1Cc1ccc(F)c(F)c1 (centres undefined)	0.17	-14	-34	-0.21	-1	x
CCC(C(=O)Nc1nccs1)(C(F)(F)F)C(F)(F)F	-0.051	3	16	x	6	u
CCc1ccc(NC(=O)COc2ccc(Br)cn2)cc1	-0.52	2	-8	-1.1	-8	x
Cc1ccc(Cn2nnc3c(=O)n(CC(=O)N4CCCc5ccccc54)cnc32)cc1	-0.71	3	-16	-2.7	-1	x
CCCc1nc(SCC(=O)N2CCC(Cc3ccccc3)CC2)c2c(=O)n(C)c(=O)n(C)c2n1	x	10	43	-2	81*	u
Cc1[nH]nc(SCC(=O)NCc2ccccc2)c1[N+](=O)[O-]	-2.3*	0	11	-1.5	-10	0.074
Cc1cc(C(=O)CSc2nnnn2-c2ccc(O)cc2)c(C)n1Cc1ccc2c(c1)OCO2	x	17	-102	-0.99	22	u
O=C(Cn1c(C(=O)NCc2ccco2)cc2sccc21)c1ccccc1	x	4	43	-0.02	15	0.085
CCOC(=O)C(NC(C)=O)C(=O)Nc1ccc(C(C)(C)C)cc1 (centres undefined)	3.5*	2	23	0.3	-14	0.082
OCCOCCNc1ncnc2sc(-c3ccccc3)cc12	-1.8*	19	-58	-0.59	4	0.064*
O=C1[C@H]2[C@H](ON3CCCC[C@H]23)C(=O)N1c1ccc(Cl)cc1	-0.11	-8	7	x	4	x
Cc1cc(C)nc(NC(=O)c2ccc(C)c([N+](=O)[O-])c2)n1	x	-7	4	x	1	x
SMILES	ROMK primary	L major viab	m-calpain inh	KCC2 mod	WT yeast gro inh	ROMK retest
CCc1nc2sc3c(O)cc(=O)[nH]c3c2cc1C	0.17	-3	-287	-0.3	-1	x
CC1(C)C2CCC1(CS(=O)(=O)N1CCCc3ccccc31)C(=O)C2 (centres undefined)	-3.4*	-2	2	0.44	-10	0.07
COc1ccc(C(=O)OC2CCN(C)CC2)cc1	1.1	12	12	-0.12	23	x
Cn1ncc([N+](=O)[O-])c1C(=O)Nc1ccc(C2CCCCC2)cc1	-0.38	-11	24	-2	13	x
Cn1cccc1/C=C1\CC(C(C)(C)C)C/C(=C\c2cccn2C)C1=O (centres undefined)	-3.6*	87*	-22	i	6	0.04*
CCCN1C(=O)/C(=C/c2c(NCCCOC(C)C)nc3c(C)cccn3c2=O)SC1=S	x	-7	37	-0.063	-5	0.055*
COC(=O)c1cc(C(=O)NCc2ccccc2)c(=O)[nH]c1C	x	2	-42	-0.24	-8	x
Cc1ccc(C(=O)NNC(=O)c2cccnc2SCc2cccc([N+](=O)[O-])c2)cc1	x	-7	-9	0.0013	2	x
CC(NC(=O)c1ccco1)C(=O)OCC(=O)c1ccc(Cl)s1 (centres undefined)	0.27	0	-3	-2.2	1	x
Cc1nc(NCCOc2ccccc2)sc1C(=O)Nc1ccccc1	0.59	x	11	0.21	x	x
C#CCNC(=O)/C=C/c1ccc(OC)cc1	-0.023	-2	-6	-0.41	8	x
OC(COc1ccc(OCC(O)CN2CCCCCC2)cc1)CN1CCCCCC1 (centres undefined)	0.84	30	16	x	-10	x
O=C(NCc1nnc(SCc2ccc(F)cc2)n1-c1ccccc1)C12CC3CC(CC(C3)C1)C2	-2.5*	19	-6	-2.3	14	0.056*
COc1ccccc1-n1cc(C(=O)NCC(=O)NCc2ccc(F)cc2)c2ccccc2c1=O	3.1*	0	-38	x	-4	0.085
COc1ccc(C)cc1NCC(=O)Nc1ccc(C(C)(C)C)cc1	x	1	6	0.26	-3	x
COc1ccccc1NS(=O)(=O)c1cccc(C(=O)N/N=C/c2ccc(C)o2)c1	-0.039	3	-33	-0.6	6	x
Cn1c(=O)c(C(=O)CSc2nnc(Nc3ccccc3)s2)c(N)n(Cc2ccccc2)c1=O	0.28	-1	-28	0.8	-12	x
Nc1c([N+](=O)[O-])cc(-c2cnc[nH]2)cc1[N+](=O)[O-]	-0.093	-6	-23	-2.2	1	x
O=C(c1ccc2c(c1)OCCO2)C1CCN(C(=O)c2ccc(F)cc2)CC1	x	21	31	-0.63	-6	x
COc1ccc(OC)c(C(=O)c2coc3ccc(OC(C)=O)cc23)c1	0.86	-6	18	x	-2	x
Cc1ccc(CNC(=O)Cn2ccc3ccccc3c2=O)o1	x	-13	-42	0.86	0	0.073
Cc1cc(C)cc(C(=O)NC(=S)Nc2ccc3c(c2)OCCO3)c1	x	19	30	1	27	x
COc1ccc(-c2cnc(SCC(=O)Nc3ccc4c(c3)OCO4)n2Cc2ccco2)cc1	-1.7	24	44	0.22	11	x
O=C(CC(c1ccccc1)c1ccccc1)Nc1ccncc1	x	x	5	0.19	x	0.079
CC(C)c1ccc(-n2c(-c3ccccc3)c[n+]3c2CCc2ccccc2-3)cc1	-6*	100*	12	-0.93	49	0.041*
COc1nsnc1NS(=O)(=O)c1ccc(NC(=S)NC(=O)c2cccnc2)cc1	1	-4	-7	-0.028	-4	x
CCOC(=O)c1cnc2ccc(OC)cc2c1NCCc1ccc(OC)c(OC)c1	-4.1*	64*	39	0.52	32	0.055*
COC(=O)CCCCCNc1ccc(C(=O)OC)cc1N	0.17	2	-41	-1.7	-1	x
